# High-throughput results deposited in PubChem by National Center for Advancing Translational Sciences (NCATS).
# An excerpt weighted towards active compounds, which were near 6.1% of everything screened.
# D1 antag: human D1 dopamine receptor antagonism. HEK293 TREx D1 cells, calcium flux, dopamine EC80; active compounds read low. activity change, negative = inhibition, % at 10 µM. 360,000 compounds, 3.2% hits; in the data active = activity change below about -30%; note: % is set by controls: 0 for no effect and ±100 for the full control effect
#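 Cells carrying a force-coupled, tetracycline-inducible human D1 receptor report calcium flux. Each well gets a 10 s baseline, compound with 180 s monitoring, then an EC80 dopamine stimulus with a second 180 s kinetic read.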
# D1 agonist: activates the human D1 dopamine receptor; HEK293 T-REx D1 cells, calcium flux, agonist mode; activation, % at 2 µM; P21728; AID 504660; 360,000 compounds, 1% hits; in the data active = activation above about 30%; note: 0% is about no effect
#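 Inducible HEK293 T-REx D1 cells, force-coupled to calcium signalling, were plated at 4000 cells/well with tetracycline and held overnight at 30 C. After no-wash calcium dye loading, compound-evoked calcium rise over 180 s flagged agonists.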
# D3 ag: D3 dopamine receptor (human) agonism; max activation, %; D3R DiscoveRx beta-arrestin cells, luminescence, 90 min; P35462; 410,000 compounds, 0.58% hits; AID 652048; in the data active = max activation above about 30%; note: 0% is about no effect
# Target sequence (P35462 whole entry, looked up): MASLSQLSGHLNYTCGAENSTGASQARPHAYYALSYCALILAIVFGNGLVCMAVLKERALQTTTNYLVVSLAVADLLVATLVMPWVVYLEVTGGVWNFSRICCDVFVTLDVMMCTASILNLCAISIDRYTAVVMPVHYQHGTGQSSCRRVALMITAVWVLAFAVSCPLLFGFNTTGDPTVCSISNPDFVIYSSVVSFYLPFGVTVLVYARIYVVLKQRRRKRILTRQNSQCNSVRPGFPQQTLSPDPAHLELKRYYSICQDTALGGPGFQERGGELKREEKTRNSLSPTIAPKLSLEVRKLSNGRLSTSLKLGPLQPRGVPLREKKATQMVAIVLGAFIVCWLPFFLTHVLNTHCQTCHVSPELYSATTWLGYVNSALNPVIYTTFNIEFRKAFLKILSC
#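 Agonist mode: compounds and dopamine controls were applied to plated cells for 90 min at 37 degrees C after an overnight attachment at 1500 cells/well. Luminescent read-out followed 30 - 60 minutes at room temperature with DiscoveRx detection reagent.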
# D3 antag: antagonists of human D3 dopamine receptor | 360,000 compounds, 2.5% hits | AID 652054 | D3R cells, DiscoveRx beta-arrestin luminescence, antagonist mode; active compounds read low | P35462 | max response, negative = inhibition, %; in the data active = max response below about -50%; inconclusive = no clear call, values can overlap the other calls; note: % is set by controls: 0 for no effect and ±100 for the full control effect
#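 Cells expressing the human receptor were seeded at 1500 cells/well, incubated overnight at 37 degrees C in 5% CO2, then exposed to library compounds with dopamine controls for 90 minutes at 37 degrees C before luminescent detection.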
# D1 potentiator: human D1 dopamine receptor positive modulation. AID 504651. P21728. 360,000 compounds, 0.036% hits. potentiation, % at 10 µM. HEK293 TREx D1 cells, calcium flux, dopamine EC20 potentiation; in the data active = potentiation above about 30%; note: 0% is about no effect
# Starred values were filed as active, the others as inactive; ? = inconclusive; · = not tested or not shown.
SMILES,D1 antag,D1 agonist,D3 ag,D3 antag,D1 potentiator
OC(CN1CCN(Cc2ccc3c(c2)OCO3)CC1)c1c[nH]c2ccccc12 (centres undefined),3,4,-18,-12,0
CCOc1ccc(CNC(=O)Nc2ccc3c(c2)N(C)C(=O)c2ccccc2S3)cc1,9,5,9,·,-1
Cc1ccc(S(=O)(=O)N(C)c2ccc(OCC(=O)OCc3cccc(Br)c3)cc2)cc1,·,·,-6,-20,·
COc1cccc(CN2CCCN(S(=O)(=O)c3ccc(Br)cc3)CC2)c1,17,5,0,-57*,-9
NCCSc1c(-c2ccccc2)[nH]c2ccccc12,-37*,11,-7,-29,-3
CO/N=C(/C(=O)N[C@@H]1C(=O)N2C(C(=O)O)=CCS[C@H]12)c1cnc(N)s1,-7,3,·,·,-2
COc1c(Cl)cc(Cl)cc1C(=O)Nc1ccc(NC(C)=O)cc1,3,3,-18,21,1
CCNS(=O)(=O)c1ccc(NC(=O)Nc2cc(C)ccc2OC)cc1,-37*,1,1,2,-17
Cc1cccc(OCC(=O)N(Cc2cccc(Cl)c2)Cc2ccco2)c1C,-17,31*,-12,·,-1
O=S(=O)(c1ccc2c(c1)OCCO2)N1CCN(S(=O)(=O)c2ccccc2F)CC1,-7,3,·,·,18
COc1ccc(C2=NOC(CN3C(=O)c4ccccc4S3(=O)=O)C2)cc1 (centres undefined),-27,18,1,25,-7
CC(=O)c1ccc(NC(=O)CC(c2cccs2)N2Cc3ccccc3C2=O)cc1 (centres undefined),0,1,-6,·,-1
CCOc1ccc(OC(=O)NC(c2ccccc2)C(Cl)(Cl)Cl)cc1 (centres undefined),1,2,1,-6,-5
Clc1ccc(/C=N/NC2=Nc3cccc4cccc2c34)cc1,-33*,7,5,7,-8
COC(=O)[C@]12CCCCC=C1N(Cc1ccccc1)C(=O)[C@H](CC(=O)NCc1cccs1)C2,·,·,0,7,·
COc1ccc(OCCCC(=O)Nc2cccnc2)cc1,-19,0,9,-90*,-4
CCCCCNC(=O)c1ccc2c(=O)n(CCc3ccccc3)c(=O)[nH]c2c1,8,1,4,·,-1
c1ccc(-c2ccccc2OCCCN2CCCCCC2)cc1,-43*,24,-1,?,-10
COc1ccc(CC(=O)Nc2cc(S(C)(=O)=O)ccc2Cl)cc1S(=O)(=O)N1CCOCC1,·,·,3,-21,·
CCCCc1oc2ccc(NS(C)(=O)=O)cc2c1C(=O)c1ccc(OCCCN(CCCC)CCCC)cc1,·,·,-15,·,·
C=CCNC(=O)NC(=O)COC(=O)/C(C#N)=C/c1cc(C)n(CCC(C)C)c1C,10,3,13,3,1
CCn1c(=O)c2sccc2n2c(CCCC(=O)N3CCN(c4ccccc4OC)CC3)nnc12,9,1,15,·,1
OC(CNCc1ccc(F)cc1)(c1ccc(F)cc1)c1ccc(F)cc1,3,9,2,-51*,5
Cc1ccc(NC(=O)c2ccc(CN3CCN(C)CC3)cc2)cc1Nc1nccc(-c2cccnc2)n1,·,·,8,3,·
Cc1ccc(-c2csc3ncnc(SCc4ccc(C(=O)O)cc4)c23)cc1,-6,8,0,-18,6
SMILES,D1 antag,D1 agonist,D3 ag,D3 antag,D1 potentiator
Cc1cccc(N2C(=O)C(O)=C(C(=O)c3cccs3)C2c2ccc(C(C)C)cc2)n1 (centres undefined),1,1,-9,-10,3
Cc1cccc(N2CCN(C(=O)Cn3ncc4c3-c3ccccc3OC4)CC2)c1C,16,0,13,·,2
N=C1C(c2ccccc2)=C(O)CN1CCO,-30*,1,-7,-20,1
NC(=S)n1[nH]c(-c2ccc([N+](=O)[O-])cc2)c(N=Nc2ccccc2[N+](=O)[O-])c1=O,-51*,2,1,-27,-12
Nc1cccc(-c2nc3ncccc3o2)c1,7,2,1,2,0
Cc1ccccc1OC1CCN(C(=O)c2cc(COc3ccccc3)on2)CC1,-14,9,2,-1,2
COc1ccc(C(CNC(=O)CN(C)S(=O)(=O)c2ccc(C)cc2)N2CCCC2)cc1 (centres undefined),·,·,-14,-99*,·
CCCCOc1cccc(NC(=O)CSc2nnc(C)s2)c1,-5,-2,-12,·,-1
CCOc1ccc(C2c3[nH]c4ccccc4c3CCN2C(=O)CSc2ccccc2)cc1 (centres undefined),-1,4,-12,·,-4
CN(C)c1ccc(NC(=O)CCN2CCN(c3ccccn3)CC2)cc1,-2,0,95*,-4,-6
COc1ccc(-n2c(C)cc(/C=C3\C(=O)NN(c4ccccc4)C3=O)c2C)cc1,-24,2,4,-59*,0
Cc1cc(Br)c2nc(-c3ccccc3)c(Cc3cccc(Cl)c3)n2c1,·,·,0,28,·
Nc1cc(-c2ccccc2)c[nH]c1=O,10,4,·,·,9
CC(C#CCN1CCCCC1)OCCOCc1ccccc1 (centres undefined),14,2,-13,0,-4
CCN(C[C@H]1N[C@@](C)(C(=O)OC)[C@H]2C(=O)N(C)C(=O)[C@@H]12)C(=O)c1ccc(C(C)(C)C)cc1,·,·,6,11,·
Cn1c(SCc2ccc(F)cc2)nc2ccc(C(=O)NCc3ccccc3)cc21,-5,26,-16,·,5
COc1ccc(C(C)N2CC34C=CC(O3)C(C(=O)O)C4C2=O)cc1 (centres undefined),20,1,-3,16,-6
Cn1c(=O)c(NC2CCCCC2)c2c3c(cccc31)C(=O)c1ccccc1-2,-68*,455*,-3,-3,-4
Fc1ccc(F)c(CN2CCN(c3ncccn3)CC2)c1,-7,0,31*,12,-4
CC1CCc2nc3ncn(Cc4cccc(F)c4)c(=O)c3cc2C1 (centres undefined),-13,3,-18,·,1
Cc1ccc(C(=O)c2cn[nH]c2-c2cc(Cl)ccc2O)cc1,-19,58*,0,5,-4
CC(OC(=O)c1c2c(nc3ccccc13)/C(=C\c1ccc3c(c1)OCO3)CCC2)C(=O)Nc1ccc(S(N)(=O)=O)cc1 (centres undefined),-5,17,-2,7,2
C=CCSC1=N/C(=C/c2ccsc2)C(=O)N1c1ccccc1,-58*,7,0,14,-13
CCN1CCN(C(=S)c2ccc(Br)cc2)CC1,-17,1,-24,-55*,-6
CC1=N/C(=C/c2cc(Br)cc(Br)c2O)C(=O)O1,2,1,-1,62,-5
